Compound activity as filed in PubChem.
The list is not random: actives were taken first. Their share in the collection is about 3.2%.
Tau fibril ThT: qHTS for Inhibitors of Tau Fibril Formation, Thioflavin T Binding | Microtubule-associated protein tau (Homo sapiens), P10636 | recombinant tau K18 P301L, heparin-induced fibrillization, ThT fluorescence | Potency, µM (series often up to 57.4 µM), inactives show top-dose activity, negative = inhibition, hits mostly inhibitors | 270,000 tested, 2.1% active; also: potency is read from the fitted curve at half-maximal effect; % is scaled to controls: 0 for no effect and ±100 for the full control effect; nearly all actives have a fitted effect of over 55% in size
Target sequence (P10636 561-689 P618L limits assumed): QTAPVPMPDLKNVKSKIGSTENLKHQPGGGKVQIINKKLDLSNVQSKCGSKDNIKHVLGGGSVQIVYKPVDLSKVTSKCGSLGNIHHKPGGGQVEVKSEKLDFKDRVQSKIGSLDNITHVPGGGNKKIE
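K18 P301L tau (15 uM + 0.24 uM Alexa 594-tagged), heparin 20 uM, NaOAc pH 7, 6 h 37 C; ThT 30 uM, 1 h RT, ex 450/em 510 nm.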
Lamin A splicing: qHTS Assay for Modulators of Lamin A Splicing. HeLa LMNA splicing GFP/RFP minigene ratio, 48 h. Potency, µM (top dose mostly 46.1 µM), without a hit: at the top dose ratio change, negative = inhibition, usual class: inhibitors. 200,000 tested, 0.01% active. AID 1487, 2009; active = well fitted inhibition curve with a large enough effect in the signal ratio, with a control signal flat, not every such curve was filed as active; inconclusive = small, poorly fitted or top-dose-only effect, or effect the other way, or a change in a side signal; the % refers to the signal ratio; also: potency is read from the fitted curve at half-maximal effect; % is scaled to controls: 0 for no effect and ±100 for the full control effect
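S3 HeLa cells stably expressing lamin A-EGFP splicing minigene plus DsRed2, 600 cells/well, 48 h compound exposure at 37C. Laser-scanning cytometry; analysed as GFP (500-530 nm)/RFP (575-640 nm) total intensity ratio; 0.5% DMSO vehicle.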
CBFb RUNX1 block: qHTS Assay for Compounds Blocking the Interaction Between CBF-beta and RUNX1 for the Treatment of Acute Myeloid Leukemia. Runt-related transcription factor 1 (Homo sapiens) + Core-binding factor subunit beta …. AlphaScreen CBFb-His/RUNX1-biotin binding, biochemical. Potency, µM (highest dose often 59.8 µM), inactives show at the highest dose activity, negative = inhibition, most hits filed as inhibitors. 230,000 tested, under 10 active. AID 1477, 2009; also: % of control where 0% means no effect
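CBFb-His/RUNX1-biotin, 30 nM each, preincubated 20 min RT; compound 15 min RT; Ni + streptavidin beads 50 ng each, 90 min RT; AlphaScreen read.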
JMJD2E inh: qHTS Assay for Inhibitors of Human Jumonji Domain Containing 2E (JMJD2E) | JMJD2E catalytic domain, FDH-coupled NADH fluorescence (FDH is formaldehyde dehydrogenase) | 230,000 tested, 1.6% active | Potency, µM (top dose mostly 57.1 µM), without a hit: at the highest dose activity change, negative = inhibition, hits mostly inhibitors; active = well fitted inhibition curve with a large enough effect, not every such curve was filed as active; inconclusive = small, poorly fitted or top-dose-only effect, or another doubt; inactive = no such curve, though single readings can be large or run the other way;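 also: potency is read from the fitted curve at half-maximal effect; 0% = wells with enzyme and -100% = buffer wells without enzyme; nearly all actives have a fitted effect of over 50% in size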
Target sequence (B2RXH2 1-337 limits assumed): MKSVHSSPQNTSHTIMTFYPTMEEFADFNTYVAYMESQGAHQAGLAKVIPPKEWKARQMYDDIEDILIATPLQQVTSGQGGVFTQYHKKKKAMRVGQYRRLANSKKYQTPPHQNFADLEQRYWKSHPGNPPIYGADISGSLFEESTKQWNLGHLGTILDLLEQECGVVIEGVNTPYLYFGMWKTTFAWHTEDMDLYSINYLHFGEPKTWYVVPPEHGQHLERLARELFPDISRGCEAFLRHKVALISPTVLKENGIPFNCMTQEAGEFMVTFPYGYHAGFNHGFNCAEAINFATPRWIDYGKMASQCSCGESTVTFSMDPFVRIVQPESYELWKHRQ
Tau fluor cs: Counterscreen qHTS for Inhibitors of Tau Fibril Formation, Fluorescence Polarization; tau K18 P301L Alexa594 fluorescence, heparin fibrillization; Potency, µM (titrated, usually from 57.7 µM), without a hit: top-dose activity change, negative = decrease; 280,000 tested, 0.93% active; AID 1463, 2008; also: potency is read from the fitted curve at half-maximal effect; % is scaled to controls: 0 for no effect and ±100 for the full control effect; nearly all actives have a fitted effect of over 55% in size
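Human tau K18 P301L (15 uM unlabeled, 0.24 uM Alexa 594-labeled) in 100 mM sodium acetate pH 7 with 20 uM heparin, 6 hr at 37 C. ThT 30 uM added, 1 hr ambient; Alexa 594 FP and total fluorescence read at 555/632 nm.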
Tau fibril FP: qHTS for Inhibitors of Tau Fibril Formation, Fluorescence Polarization | Microtubule-associated protein tau (Homo sapiens), P10636 | K18 P301L tau heparin fibrillization, Alexa594 FP, 6 h | Potency, µM (titrated, usually from 57.7 µM), without a hit: at the highest dose activity, negative = inhibition, actives largely listed as inhibitors | 280,000 tested, 0.39% active | AID 1468, 2008; also: potency is read from the fitted curve at half-maximal effect; % is scaled to controls: 0 for no effect and ±100 for the full control effect; nearly all actives have a fitted effect of over 55% in size
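FP of Alexa 594-tau after heparin (20 uM) induction. Substrate: human K18 P301L, 15 uM unlabeled, 0.24 uM labeled. Buffer 100 mM sodium acetate pH 7. 6 hr, 37 C.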
* hit, by the source's call; ? = inconclusive; nt = not tested or not shown; [ ] = remark or other dose. Unless noted, calls follow the shape of the dose curve; as a rule, active = well fitted curve in the direction sought with a large enough effect; inconclusive = small, poorly fitted or top-dose-only effect, or another doubt; inactive = no such curve, though single readings can be large; an effect the other way counts as inactive or inconclusive.

SMILES	Tau fibril ThT	Lamin A splicing	CBFb RUNX1 block	JMJD2E inh	Tau fluor cs	Tau fibril FP
CCOC(=O)OCC1OC(c2ccccc2)C=CC1Oc1ccc2oc(=O)cc(C)c2c1 (centres undefined)	-3%[11.5 µM]	nt	12%[13.1 µM]	nt	-6%[11.6 µM]	-3%[11.6 µM]
COc1ccc2c(c1)c(/C=N/Nc1nc3ccccc3[nH]1)c(C)n2C	22µM*	nt	nt	?	28µM*[quencher]	?
Cc1nc(-c2coc3c(CN(C)C)c(O)ccc3c2=O)cs1	-11%	?	-3%	28µM*	-11%	-3%
CN1C(=O)CS/C1=N\NC(=O)COc1cccc2cccnc12	10µM*	nt	-16%	10%	12%[2.34 µM]	-7%
O=C(Nc1ncccn1)c1cc([N+](=O)[O-])cc([N+](=O)[O-])c1	3%	-9%	4%	-9%	8%	0%
Cc1ccc(S(=O)(=O)Nc2cc3c(cc2C)n(C)c(=O)c(=O)n3C)c(C)c1	3%	28%[46 µM]	nt	nt	8%	0%
COc1ccc2c(c1)Cc1sc(NC(=O)c3ccccc3)nc1-2	?	-4%	3%	?	?	-8%
Cc1ccc2[nH]c3c(c2c1)CCc1cn[nH]c1-3	13µM*	?	-4%	?	25µM*[quencher]	?
O=C(Nc1ccc(Cl)c(Cl)c1)Nc1ccccc1NS(=O)(=O)c1cccs1	?	?	-7%	0%	7.1µM*[quencher]	14µM*
O=C(CSc1nnc(Nc2ccccc2F)s1)Nc1cccc(S(=O)(=O)N2CCCCC2)c1	-5%	?	1%	-18%	?	?
Cc1nn(-c2ccccc2)c2sc(C(=O)Nc3cccc(Cl)c3)cc12	?	nt	nt	nt	?	3.2µM*
O=C(/C=C/c1ccccc1)NC(=S)NNC(=O)c1cnccn1	nt	nt	nt	8.9µM*	-19%	1%
CCC(C)NC(=O)Cn1c(=O)n(-c2cc(OC)cc(OC)c2)c(=O)c2ccccc21 (centres undefined)	-6%	nt	nt	nt	-13%	-4%
O=c1nc(/C=C/c2ccc(O)c(O)c2)oc2ccccc12	?	nt	-9%	13µM*	-30%	8%
Cc1ccnc2nc(NC(=O)c3ccccc3Cl)nn12	-1%	nt	nt	nt	3%	0%
CCC1CN(C(=O)NCc2ccc(F)cc2)c2cc(C)ccc2O1 (centres undefined)	4%	?	nt	nt	?	?
Clc1ccc(N2CCN(c3ncnc4c3nc3n4CCCC3)CC2)cc1	?	-7%[46 µM]	nt	nt	-13%	8%
COc1cc(Cl)c(C)cc1NC(=O)Cn1cc(S(=O)(=O)N2CCN(c3ccccc3F)CC2)c2ccccc2c1=O	-2%	nt	nt	nt	-11%	?
COc1cccc(NC(=O)CC2Nc3cc(C)c(C)cc3NC2=O)c1 (centres undefined)	?	nt	nt	nt	?	10%
N=C1S/C(=C\c2ccc(-c3ccccc3C(=O)O)o2)C(=O)N1c1ccc2c(c1)OCO2	3.5µM*	nt	-4%	5.6µM*	-26%	-10%
CC(C)(C)c1cc[n+](C2=C([O-])c3ccccc3C(=O)/C2=N\S(=O)(=O)c2cccs2)cc1	18µM*	nt	-14%	?	?	-9%
CC(C)c1cccc(C(C)C)c1NC1=NS(=O)(=O)c2ccccc21	8%	nt	nt	nt	-4%	1%
COc1ccc(-c2cc(C)nc3c(-c4ccc(OC)c(OC)c4)c(C)nn23)cc1	10µM*	nt	nt	nt	14µM*[quencher]	?
Cc1ccc(NS(=O)(=O)c2ccc3[nH]c4c(c3c2)CCCCCC4)cc1	-12%	?	nt	nt	11µM*[quencher]	?
O=C(NCc1ccc(F)cc1)c1ccc2oc(=O)n(Cc3ccccc3)c2c1	-9%	8%[46 µM]	nt	nt	-28%	-11%
SMILES	Tau fibril ThT	Lamin A splicing	CBFb RUNX1 block	JMJD2E inh	Tau fluor cs	Tau fibril FP
O=C1[C@@H]2[C@H]3[C@H](O)[C@H](O)C/C(=N/OC[C@@H](O)COCc4ccco4)[C@@H]3CC[C@H]2C(=O)N1c1ccc(F)cc1F	-8%[11.5 µM]	nt	6%[13.1 µM]	nt	-6%[11.6 µM]	-3%[11.6 µM]
CCc1ccc(-c2nn(CC(=O)NCc3ccccc3)c3c2cnc2ccc(C)cc23)cc1	-3%	?	nt	nt	-2%	-5%
CC(/C=C/C(=O)NO)=C\[C@@H](C)C(=O)c1ccc(N(C)C)cc1	?	nt	-8%	nt	-22%	-9%
Cc1nc2ccn(Cc3cccnc3)c(=O)c2cc1C(=O)N1CCN(c2ccccc2)CC1	-5%	2%[46 µM]	nt	nt	-1%	3%
CNc1ccc(Br)cc(C(=O)/C=C/c2ccc(OC)cc2OC)c1=O	11µM*	?	-3%	?	?	?
CC(=O)c1ccc(NC(=S)NCCc2ccc(S(N)(=O)=O)cc2)cc1	?	17%[46 µM]	2%	-3%	-11%	8%
CC(C)Oc1ccc(C(=O)Nc2nnc3n2CCS3)cc1	-9%	?	nt	nt	-2%	-6%
O=C(OC1CCc2ccccc2C1=O)c1ccccc1O (centres undefined)	25µM*	29%	-28%	?	?	?
CCCc1cc(=O)[nH]c(Nc2ccc(C)c(O)c2)n1	-10%	nt	nt	nt	?	-2%
O=S(=O)(Nc1ccc(Cl)cc1)c1cccc(S(=O)(=O)c2ccc(Cl)c(Cl)c2)c1	10%	nt	nt	nt	?	11µM*
COCCCNC(=S)N/N=C/c1ccc(O)cc1O	-8%	nt	?	18µM*	-4%	7%
Cc1nn(-c2nnc(NCc3ccccc3)nn2)c(C)c1Br	14µM*	?	1%	1%	?	10%
O=C(/C=C/Nc1ccccc1O)c1ccco1	13µM*	nt	4%	-20%	-26%	-7%
CCCSC1=N/C(=C\C=C\c2ccco2)C(=O)S1	14µM*	?	nt	8.9µM*	?	?
Cc1ccccc1N1C(=O)C(Cl)=C(N2CCN(c3ccccc3)CC2)C1=O	16µM*	7%	-25%	-18%	?	?
CC(C)(CS)C(=O)N1CCC[C@H]1C(=O)O	nt	?	?	-6%[25.5 µM]	nt	nt
O=S(=O)(Nc1cccc2cccnc12)c1ccc(Br)s1	nt	nt	6%	nt	nt	nt
